Rows were chosen to be rich in hits. Some 2.9% of all compounds tested hit in one or more screens of this group.
APOBEC3G inh – inhibitors of human APOBEC3G DNA deaminase; Q9HC16; recombinant A3G, ssDNA deamination FAM/TAMRA fluorescence; inhibition, % at 20 µM; hit rate 0.28% among 330,000;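 active = inhibition of at least 40% at 20 µM, with no more than 30% in the related APOBEC3A deaminase screen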
Target sequence (Q9HC16 whole entry, looked up): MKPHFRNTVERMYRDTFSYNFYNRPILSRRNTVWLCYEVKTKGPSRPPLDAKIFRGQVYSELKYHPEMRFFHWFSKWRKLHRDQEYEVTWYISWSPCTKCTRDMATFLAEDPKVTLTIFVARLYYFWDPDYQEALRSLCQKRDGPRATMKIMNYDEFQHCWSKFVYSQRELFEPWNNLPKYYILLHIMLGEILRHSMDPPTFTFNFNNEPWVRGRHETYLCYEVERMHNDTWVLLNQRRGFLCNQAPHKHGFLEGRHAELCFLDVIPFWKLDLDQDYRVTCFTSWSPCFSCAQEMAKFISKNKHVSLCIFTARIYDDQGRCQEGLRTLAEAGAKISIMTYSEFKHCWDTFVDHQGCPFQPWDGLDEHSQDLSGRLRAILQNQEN
TAG inh – triacylglycerol accumulation inhibition; H9c2 cells, Nile Red lipid (TAG) fluorescence; cells loaded with 200 µM oleic acid; inhibition, % at 12.5 µM; hit rate 0.66% among 230,000; AID 651582;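 active = pattern-corrected inhibition of lipid staining of at least 50% with the nuclear-stain viability signal not falling by more than 50%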
NadD block – blocks S. aureus nicotinate mononucleotide adenylyltransferase; purified NadD enzyme, colorimetric absorbance read-out; inhibition, % at 20 µM; hit rate 0.78% among 360,000; in the data active = inhibition above about 26%
H9c2 protect – myocardial damage modulation in H9c2 cells; AID 588492; protection from H2O2 cell death, % at 20 µM; H9c2 cardiomyocytes, H2O2 injury protection, ATPLite, 2 h; hit rate 0.63% among 360,000;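 active = compounds giving at least 50% protection of heart cells from peroxide-induced death in the single-dose screen, raw or plate-pattern-corrected value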
PfGluPho inh – PfG6PD (Plasmodium falciparum) enzyme inhibition | PfGluPho enzyme, NADPH resazurin-diaphorase fluorescence | inhibition, % at 20 µM | hit rate 0.78% among 350,000;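 active = inhibition reaching at least a set limit at 20 µM in the primary screen, cut at about 59% in these data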
A3A deaminase – human APOBEC3A DNA deaminase inhibition; hit rate 0.41% among 330,000; inhibition, % at 20 µM; recombinant A3A, FAM/TAMRA ssDNA deamination fluorescence; P31941;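 active = at least 40% inhibition at 20 µM here, with at most 30% in a related deaminase screen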
Large screens that a line does not name were inactive.

COc1ccc(NC(=O)COc2ccc(N(C)S(=O)(=O)c3ccc(Cl)cc3)cc2)cc1OC	none
O=P(Nc1ccccc1)(Nc1ccccc1)c1ccccc1	none (no result: APOBEC3G inh, A3A deaminase)
O=C1NC(=Nc2ccc3ccccc3c2)S/C1=C/c1ccco1	NadD block 34
COc1ccc(/C=C2/CCCC(CN(C)C)C2=O)cc1 (stereo not drawn)	none (no result: APOBEC3G inh, A3A deaminase)
COCc1ccc(O)c2ncccc12	TAG inh 100.0
COc1ccc(-n2c(C)c(C(C)=O)c3cc(OC(C)=O)ccc32)cc1	H9c2 protect 53.3
CCn1c2ccccc2c2cc(NC(=O)CSc3nnc(C4CC4)n3Cc3ccco3)ccc21	NadD block 31.7
N#Cc1ccccc1S(=O)(=O)N1CCN(c2nc(-c3cccnc3)nc3ccccc23)CC1	H9c2 protect 83
Cc1cc(C)c(S(=O)(=O)Cc2ccccc2)c(=O)[nH]1	none
CSc1cccc(CN2CCC(Oc3ccc(C(=O)N4CCCCC4)cc3)CC2)c1	none
COCCn1ccc2c(OCC(=O)Nc3ccccc3OC)cccc2c1=O	H9c2 protect 53.8
CCn1c(=N)n(CC(=O)c2ccc(Cl)c(Cl)c2)c2ccccc21	none (no result: TAG inh)
O=C(O)C1CCN(C(=O)CSc2nc3cc(Cl)ccc3c(=O)n2Cc2ccccc2)CC1	none (no result: TAG inh)
O=c1[nH]ccc2c(O)cccc12	H9c2 protect 90
O=C(OCC(=O)N1CCCCCC1)c1n[nH]c(=O)c2ccccc12	H9c2 protect 51
CN1Cc2c(N3CCOCC3)nc3sc(C(=O)c4ccc(Br)cc4)c(N)c3c2CC1(C)C	TAG inh 68.2
CCc1ccccc1NC(=O)CSc1nnc(CNC(=O)c2ccco2)n1C	none (no result: TAG inh)
COc1ccc(C(O)c2nc(-c3ccncc3)cs2)cc1 (stereo not drawn)	none (no result: APOBEC3G inh, PfGluPho inh, A3A deaminase)
Oc1ccc(/C=N/N=C/c2ccc(O)cc2)cc1	none
COc1ccc(-c2nnc3ccc(SCC(=O)Nc4nc5ccccc5s4)nn23)cc1OC	H9c2 protect 50.5 (no result: TAG inh)
CCOC(=O)c1cnc(-n2nc(C)cc2C)nc1NCc1ccccc1	H9c2 protect 63.3 (no result: TAG inh)
CCC(=O)Nc1cccc(-c2nnc(-c3cccc(NC(=O)CC)c3)o2)c1	H9c2 protect 85.1 (no result: TAG inh)
Cc1ccc(Cl)cc1N1CCN(S(=O)(=O)c2ccc3[nH]c(=O)ccc3c2)CC1	none
COc1cc2c(cc1OC)CN(c1nc(-c3cccnc3)nc3ccccc13)CC2	H9c2 protect 58
CC(NS(=O)(=O)c1ccc2c(c1)oc(=O)n2C)c1ccccc1 (stereo not drawn)	none (no result: TAG inh)
CCc1nnc(NC(=O)c2ccc(OCc3c(C)noc3C)c(OC)c2)s1	none
O=C(COc1ccc(F)cc1)Nc1nc(-c2ccccn2)cs1	H9c2 protect 58.7
CCn1c(CSc2nc3ccccc3s2)nnc1SCC(=O)c1ccc(O)c(O)c1	H9c2 protect 62 (no result: TAG inh)
CCCC1=NN2C(=N)/C(=C\c3cc(C)n(Cc4ccccc4)c3C)C(=O)N=C2S1	none
COc1ccc(N=Nc2ccc(O)c3ncccc23)cc1	TAG inh 77.3, NadD block 40.3
O=C(NCc1ccccc1Br)c1cccc2c1C(=O)c1ccc(N3CCC(Cc4ccccc4)CC3)cc1S2(=O)=O	NadD block 32.8
CCCC1=NN2C(=N)/C(=C\c3cc(C)n(-c4cccc(C)c4)c3C)C(=O)N=C2S1	NadD block 53.0 (no result: TAG inh)
Cc1cc(O)c(C=Nc2ccc(N3CCOCC3)cc2)c(C)c1Cl	H9c2 protect 83 (no result: TAG inh)
Cc1ccc(Oc2ncccc2C(=O)NC2CCSC2=O)cc1 (stereo not drawn)	none
CC(C)C[C@@H]1COc2cccc(N3CCSCC3)c2S(=O)(=O)N1	none (no result: APOBEC3G inh, TAG inh, H9c2 protect, PfGluPho inh, A3A deaminase)
CNc1ccc(Br)cc(C(=O)/C=C/c2cccc(OC)c2)c1=O	none (no result: TAG inh)
COc1ccc2cc1Oc1ccc(cc1)C[C@H]1c3c(cc(OC)c4c3Oc3c(ccc5c3[C@H](C2)N(C)CC5)O4)CCN1C	TAG inh 109

High-throughput results: PubChem BioAssay, Sanford-Burnham Center for Chemical Genomics
